Test results published in PubChem BioAssay.
Calls of active or inactive are those of the source.

Experiments:
[1] = compound effects on lung adenocarcinoma cell viability – A549, calcein-AM fluorescence, 48 h, basal, profiling panel (AID 1162); conditions: higher = more signal
[2] = compound effects on differentiated 3T3-L1 adipocyte viability – cell-based, 3T3-L1 adipocytes, calcein-AM fluorescence, 48 h, basal, profiling panel (AID 1163); conditions: 3T3-L1 adipocytes viability, higher = more signal
[3] = compound effects on hepatocellular carcinoma cell viability – HepG2, calcein-AM fluorescence, 48 h, basal, profiling panel (AID 1164); conditions: higher = more signal
[4] = compound effects on multiple myeloma cell viability – MM1S, calcein-AM fluorescence, 48 h, basal, profiling panel (AID 1165); conditions: higher = more signal
[5] = calcein-AM signal in unstimulated myeloma cells – cell-based, calcein-AM fluorescence, 48 h, PK04 Diversity Set, profiling panel (AID 1166); conditions: RPMI8226 myeloma viability, higher = more signal;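 also: cells grown under basal conditions without added stimulus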
[6] = JC-1 mitochondrial signal, unstimulated HepG2 cells – cell-based, JC-1 fluorescence, 24 h, 100 nL compound, profiling panel (AID 1167); conditions: HepG2 mitochondrial potential, higher = more signal
[7] = JC-1 mitochondrial signal, unstimulated adipocytes – cell-based, JC-1 fluorescence, 3T3-L1 adipocytes, 24 h, 100 nL compound, profiling panel (AID 1168); conditions: JC-1 mitochondrial fluorescence, higher = more signal, called active from +8 up or from −8 down
[8] = JC-1 mitochondrial signal, unstimulated myeloma cells – cell-based, JC-1 fluorescence, RPMI8226, 24 h, 100 nL compound, profiling panel (AID 1169); conditions: JC-1 mitochondrial potential fluorescence, higher = more signal
[9] = JC-1 mitochondrial signal, unstimulated MM1S myeloma – cell-based, JC-1 fluorescence, 24 h, 100 nL compound, profiling panel (AID 1170); conditions: MM1S mitochondrial potential, higher = more signal
[10] = resazurin metabolic signal in A549 cells – cell-based, resazurin fluorescence, 24 h, PK04 Diversity Set, profiling panel (AID 1171); conditions: A549 viability, higher = more signal, called active from +8 up or from −8 down
Also: test concentration not given here.

Row | SMILES | z-score [1] | z-score [2] | z-score [3] | z-score [4] | z-score [5] | z-score [6] | z-score [7] | z-score [8] | z-score [9] | z-score [10]
1 | CCOC(=O)CCN1C(=O)[C@H]2[C@H]3[C@H](O)[C@H](O)CC(=O)[C@H]3CC[C@H]2C1=O | -0.439 | 1.43 | 0.0368 | -0.904 | -0.122 | -0.103 | -0.237 (inactive) | 0.0295 | -1.28 | -0.125 (inactive)
2 | COc1ccc(-c2ccc3c(n2)CCCN3CC(O)CN2CCCc3nc(C)c(C)cc32)cc1 (stereo not given) | -0.389 | -0.943 | 0.151 | 0.676 | -0.158 | 1.58 | -0.205 (inactive) | -0.108 | -0.975 | -0.542 (inactive)
3 | CCOC(=O)CCN1C(=O)[C@H]2[C@H]3[C@H](O)[C@H](O)CC(=NOCc4ccccc4)[C@@H]3CC[C@H]2C1=O | 0.16 | 0.112 | -0.149 | -0.104 | 1.16 | -0.761 | -0.522 (inactive) | -0.043 | -0.362 | -0.0452 (inactive)
4 | CO[C@@H]1COC(=O)[C@@H]2CCCN2C(=O)[C@@H](C)COC(=O)[C@H](COCc2ccccc2)NC(=O)CC=C[C@H]1C | -0.427 | 0.169 | -1.5 | -0.329 | -0.0455 | -0.152 | -1.02 (inactive) | -0.156 | -0.683 | -0.366 (inactive)
5 | O[C@@H](Cc1ccccc1)[C@H]1C2C=CCCC(c3ccccc3)=C2CN1Cc1cccc(Cl)c1 (stereo not given in full) | 1.89 | 0.101 | 0.662 | -3.27 | -3.43 | 0.514 | -0.366 (inactive) | -1.09 | -0.823 | 0.75 (inactive)
6 | O=C1[C@H]2[C@H]3[C@H](O)[C@H](O)CC(=NOCc4ccccc4)[C@H]3CC[C@H]2C(=O)N1c1cccc(Oc2ccccc2)c1 | 0.382 | -0.921 | -0.6 | -0.641 | 0.907 | -0.988 | 0.394 (inactive) | 0.341 | -0.721 | 0.188 (inactive)
7 | COc1ccc(COC(=O)NN=C2C[C@@H](O)[C@@H](O)[C@@H]3[C@@H]4C(=O)N(c5ccc(F)cc5F)C(=O)[C@@H]4CC[C@@H]23)cc1 | -0.102 | 0.257 | -0.987 | -0.738 | -0.952 | 0.556 | 0.301 (inactive) | -0.195 | 0.627 | 0.909 (inactive)
8 | CN1C(=O)C2C=CC(C(O)C(c3ccccc3)c3ccccc3)N(NC(=O)OC(C)(C)C)C2C1=O (stereo not given) | -1.23 | -0.4 | -0.698 | -2.47 | -1.61 | -1.46 | -0.378 (inactive) | -0.654 | 0.455 | 0.383 (inactive)
9 | COc1ccc(COC(=O)NN=C2C[C@@H](O)[C@@H](O)[C@@H]3[C@@H]4C(=O)N(Cc5ccc6c(c5)OCO6)C(=O)[C@@H]4CC[C@@H]23)cc1 | 0.378 | 1.11 | -0.273 | -0.652 | -0.0219 | 0.621 | 1.04 (inactive) | -0.3 | -1.61 | 0.0201 (inactive)
10 | COC(=O)[C@H]1COC(c2ccc(OCCCO)cc2)=N1 | -0.283 | 0.568 | -0.344 | 0.0072 | -0.231 | -0.371 | 0.203 (inactive) | -0.16 | 1.23 | 0.0759 (inactive)
11 | O=C1O[C@@H](c2ccccc2)[C@@H](c2ccccc2)N2[C@@H](c3ccc(OCCO)cc3)[C@]3(C(=O)Nc4ccc(C#CCCO)cc43)[C@@H](C(=O)N3CCCCCCC3)[C@H]12 | 0.819 | 1.02 | 0.874 | 0.206 | 0.269 | 0.523 | -0.564 (inactive) | -0.974 | -0.399 | 0.932 (inactive)
12 | CO[C@H]1COC(=O)[C@H](C)COC(=O)CC=C[C@@H](C)[C@H](OC)COC(=O)CC=C[C@@H]1C | 0.593 | -0.101 | 0.968 | 0.191 | -0.0736 | 0.69 | 0.0241 (inactive) | 0.405 | 0.601 | 0.239 (inactive)
13 | CC(CCN1CCc2nc(-c3ccccc3)c(-c3ccccc3)cc2C1)=NO[C@H](C)c1cn([C@@H]2COC[C@H]2O)nn1 | 1.9 | 0.183 | 1.2 | 0.259 | -0.283 | 1.34 | -0.673 (inactive) | -0.291 | -0.381 | -0.579 (inactive)
14 | COC(=O)C1=CCC(c2cccc(Cl)c2)O1 (stereo not given) | -0.787 | -0.0098 | -1.14 | 0.233 | -0.783 | -0.549 | 0.00619 (inactive) | -0.757 | -0.428 | 0.107 (inactive)
15 | CO[C@H]1COC(=O)[C@H](C)NC(=O)[C@@H](C)COC(=O)CC=C[C@@H]1C | -0.0101 | 0.0176 | -0.368 | -0.303 | 0.693 | -0.176 | -1.32 (inactive) | -0.282 | -0.863 | -0.162 (inactive)
16 | CCOC(=O)CCN1C(=O)[C@H]2[C@H]3[C@H](O)C=CC(=O)[C@@H]3CC[C@H]2C1=O | 0.0872 | 0.0636 | 0.338 | -0.921 | 0.586 | 0.0469 | 0.53 (inactive) | 0.203 | 0.176 | 0.289 (inactive)

Row | SMILES | z-score [1] | z-score [2] | z-score [3] | z-score [4] | z-score [5] | z-score [6] | z-score [7] | z-score [8] | z-score [9] | z-score [10]
17 | CCN1C(=O)[C@H]2[C@H]3[C@H](O)[C@H](O)CC(=NO[C@@H]4O[C@H](CO)[C@@H](O)[C@H](O)[C@H]4O)[C@@H]3CC[C@H]2C1=O | 1.05 | 0.462 | 0.484 | -0.944 | 0.0072 | -0.608 | 0.725 (inactive) | 0.14 | -0.385 | -0.859 (inactive)
18 | COc1ccccc1CN1C(=O)c2ccccc2[C@@H](C(=O)NCC(F)(F)F)[C@@H]1c1ccc(CO)cc1 | 1.4 | -0.467 | 1.67 | -0.127 | 1.04 | 1.62 | 0.913 (inactive) | 0.28 | -0.684 | 0.633 (inactive)
19 | COC(=O)[C@H](C)NC(=O)CCC1CC(OC(=O)NCc2cccc3ccccc23)CC2(CCCC(COC(=O)NCC3CCCCC3)O2)O1 (stereo not given in full) | -0.332 | -0.687 | 0.385 | -0.875 | 0.913 | 1.38 | -0.477 (inactive) | -0.188 | -0.652 | 0.458 (inactive)
20 | COc1ccc([Si](C)(C)[C@@H]2[C@@H](CCO)O[C@]3(C(=O)N(Cc4ccc(NC(C)=O)cc4)c4ccccc43)[C@H]2C)cc1 | -1.98 | 1.37 | -2.77 | -2.47 | -3.9 | -1.29 | -0.0969 (inactive) | -1.18 | -1.93 | -3.2 (inactive)
21 | CO[C@H]1COC(=O)[C@@H]2CCCN2C(=O)CC=C[C@@H](C)[C@H](OC)COC(=O)CC=C[C@@H]1C | 0.346 | 1.04 | 1.01 | 0.292 | 0.84 | 1.23 | 0.252 (inactive) | -1.13 | 1.16 | 0.287 (inactive)
22 | COCCCNC(=O)[C@@]1(C)c2ccccc2C(=O)N(Cc2ccc(OC(F)(F)F)cc2)[C@H]1c1ccc(CO)cc1 | 0.144 | -0.471 | 1.22 | -0.0013 | 0.125 | 2.4 | 0.582 (inactive) | -0.68 | -1.06 | -0.903 (inactive)
23 | C[C@@H](c1ccccc1)N1C(=O)[C@H]2[C@H]3[C@H](O)[C@H](O)CC(=NNC(=O)OCc4ccccc4)[C@H]3CC[C@H]2C1=O | -0.34 | -0.903 | -0.208 | -0.0615 | 0.127 | -1.05 | -0.0829 (inactive) | 0.502 | 0.00989 | -0.0339 (inactive)
24 | O=C1[C@H]2[C@H]3[C@H](O)[C@H](O)CC(=NO[C@@H]4O[C@H](CO)[C@@H](O)[C@H](O)[C@H]4O)[C@H]3CC[C@H]2C(=O)N1Cc1ccccc1 | -0.0916 | -0.0474 | -0.571 | 0.713 | -0.716 | 0.616 | -0.0221 (inactive) | 0.42 | -0.755 | 0.623 (inactive)
25 | CC(C)[C@H](NC(=O)OC(C)(C)C)[C@@H](O)CC(=O)OC(C)(C)C | 0.403 | 1.24 | 0.026 | 0.793 | -0.229 | 0.251 | -0.689 (inactive) | 0.62 | 1.06 | -1.54 (inactive)
26 | CC(CCN1CCc2nc(-c3ccccc3)c(-c3ccccc3)cc2C1)=NOC[C@@H](C)[C@H](OCc1ccccc1)C(C)C | 0.474 | 0.503 | 0.488 | -0.637 | -1.89 | 1.76 | -0.479 (inactive) | 0.161 | -0.38 | -0.611 (inactive)
27 | COC(=O)[C@@]1(Cc2ccccc2)[C@H]2c3cc(C(=O)N4CCCC4)n(Cc4ccccn4)c3C[C@H]2CN1C(=O)c1ccccc1 | -0.935 | 1.91 | -0.924 | -0.0789 | -1.72 | 1.06 | 0.339 (inactive) | -0.16 | 0.333 | -1.53 (inactive)
28 | CCOC(=O)[C@H](Cc1ccccc1)NC(=O)CCC1CC(OC(=O)NCc2ccc3c(c2)OCO3)CC2(CCCC(COC(=O)NCc3ccccc3)O2)O1 (stereo not given in full) | -0.195 | -0.64 | 0.607 | 0.84 | 0.709 | 2.27 | 0.392 (inactive) | 0.0886 | -0.997 | 0.98 (inactive)
29 | CCOC(=O)NN=C1C[C@@H](O)[C@@H](O)[C@@H]2[C@@H]3C(=O)N(C(C)(C)C)C(=O)[C@@H]3CC[C@@H]12 | -0.571 | -0.0947 | -0.394 | 0.0284 | -0.0464 | -0.79 | -0.911 (inactive) | 0.329 | 0.243 | -0.452 (inactive)
30 | CO[C@@H]1COC(=O)CC=C[C@@H](C)[C@H](OC)COC(=O)[C@H](COCc2ccccc2)NC(=O)CC=C[C@H]1C | -0.0667 | 0.461 | 0.422 | -0.0878 | 0.651 | 0.0535 | -0.303 (inactive) | 0.577 | 0.179 | -0.27 (inactive)
31 | COc1ccc(-c2nc3c(c4c2C[C@H](C)OC4)CN(CCC(C)C)CC3)cc1 | 0.537 | -0.49 | 0.443 | 0.508 | -0.234 | 1.7 | -0.613 (inactive) | 0.0911 | -0.685 | -0.0598 (inactive)
